Reference: PubChem BioAssay AID504651 (National Center for Advancing Translational Sciences (NCATS), 2011)
The whole screen tested about 360,000 compounds, of which about 130 (0.036%) were called active. The sample as a whole holds a higher share of actives than the screen did. A number with no mark means an inactive call. Cut-off read from the data, not from the text of the source: active = potentiation above about 30%; inactive = the rest.

The compounds below were run against D(1A) dopamine receptor (Homo sapiens) (UniProt P21728) (assay: Potentiators of Human D1 Dopamine Receptor: qHTS). Settings: HEK293 TREx D1 cells, calcium flux, dopamine EC20 potentiation; at 10 µM; stronger effect = higher value.
Source text: Dopamine receptors (DARs) are involved in the etiology and/or therapy of a number of neuropsychiatric and endocrine disorders. For instance, all receptor-based antiparkinsonian drugs work via stimulating the D1 DAR subtype whereas all FDA-approved antipsychotic agents are antagonists of this receptor. […] There are three different types of allosteric modulators that we are seeking, two of which will stimulate or augment receptor signaling, allosteric agonists and potentiators, while the third, allosteric antagonists, will attenuate receptor signaling. The present primary screening assay measures compound potentiation of an EC20 dopamine response by tracking calcium flux in a […], inducible Hek293 Trex D1 cell line.
NIH Chemical Genomics Center [NCGC]
NIH Molecular Libraries Probe Centers Network [MLPCN]
Assay Submitter (PI): David Sibley
Freshly passaged cells are plated in 1536 well black, clear bottom plates at a density of 4000 cells/well in 3 ul of complete media containing 1x tetracycline inducer. After an overnight incubation at 30 C in 5% CO2, cells are loaded with 2 ul of the no wash Calcium Assay Kit (ABD Bioquest) and incubated at room temperature for 30 to 90 minutes. A 10 cycle (1 second/cycle) baseline measurement is taken and then the FDSS online 1536 pintool delivers 23 nl of compound library (as well as dopamine controls) to the plate. The plate is measured for kinetically at 1 cycle/sec for 180 seconds and is considered to be the agonist portion of the assay (eg, compounds which activate a positive calcium response during this portion are flagged as potential agonists). Following the 180 second read, 1 ul of an EC20 of dopamine is delivered by an onboard pipette head. Measurements are taken kinetically for an additional 180 seconds.
Note: 0% is about no effect.

Chain of D(1A) dopamine receptor (Homo sapiens) (P21728 whole entry, looked up): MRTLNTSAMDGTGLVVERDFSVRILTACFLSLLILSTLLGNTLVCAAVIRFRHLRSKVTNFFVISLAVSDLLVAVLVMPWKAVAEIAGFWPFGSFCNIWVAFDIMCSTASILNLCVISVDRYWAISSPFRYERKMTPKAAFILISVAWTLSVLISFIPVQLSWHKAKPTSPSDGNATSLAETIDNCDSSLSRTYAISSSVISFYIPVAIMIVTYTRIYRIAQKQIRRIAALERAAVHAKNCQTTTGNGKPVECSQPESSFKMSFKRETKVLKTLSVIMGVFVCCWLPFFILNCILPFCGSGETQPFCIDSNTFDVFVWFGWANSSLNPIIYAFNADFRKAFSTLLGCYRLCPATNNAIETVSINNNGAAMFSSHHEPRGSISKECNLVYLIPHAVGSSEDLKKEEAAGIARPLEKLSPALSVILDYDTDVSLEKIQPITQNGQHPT

With `O=C1C2(Cl)C3(Cl)C4(Cl)C(Cl)(Cl)C5(Cl)C3(Cl)C1(Cl)C5(Cl)C24Cl` (stereo not given) the potentiation was 54.8% (active).

Going from `Cc1cccc(-n2c(O)c(C=NC34CN5CN(CN(C5)C3)C4)c(=O)[nH]c2=O)c1` to `CNC(=O)O/N=C(\N)Cc1csc2ccccc12`, the potentiation falls from -1.15% to -9.15%.

Compared with `Clc1cccc(Cl)c1Cl`, `COP(=O)(NS(=O)(=O)c1ccccc1)OC` is lower in potentiation: -1.55% for the first, -2.85% for the second.
